# Measurements published in PubChem BioAssay (NCI).
# This is part of a sample that, as a whole, favours compounds with a hit. Of some 79,000 tested, about 15% had one in any assay. A number with no mark means an inactive call. The source made the active and inactive calls. Cut-off read from the data, not from the text of the source: active = growth inhibition above about 70%; inactive = the rest.
# Tests used:
# [1] = NCI Yeast Anticancer Drug Screen. Data for the rad50 strain (AID 155);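 note: 0% = growth of vehicle-only cultures of the same strain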; details: S. cerevisiae rad50 strain growth inhibition; at 50.0 µM; stronger effect = higher value
# Method in brief: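 Readout: growth inhibition relative to vehicle-treated cultures. Compound exposure was carried out in a genetically defined yeast strain deficient in DNA damage repair.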
# [2] = NCI Yeast Anticancer Drug Screen. Data for the mec2-1 strain (AID 157); details: S. cerevisiae mec2-1 strain, at 50.0 µM, stronger effect = higher value
# Method in brief: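 Readout is yeast growth inhibition, normalised to vehicle-treated controls, in the mec2-1 strain exposed to compound.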
# [3] = NCI Yeast Anticancer Drug Screen. Data for the sgs1 mgt1 strain (AID 161);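 note: 0% = growth of cultures given vehicle only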; details: S. cerevisiae sgs1 mgt1 strain, at 50.0 µM, stronger effect = higher value
# Method in brief: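 Growth of a repair-deficient yeast mutant was monitored after compound treatment and expressed as inhibition relative to vehicle-treated cultures.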
# [4] = NCI Yeast Anticancer Drug Screen. Data for the cln2 rad14 strain (AID 165);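 note: 0% = growth equal to vehicle treated cultures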; details: S. cerevisiae cln2 rad14 strain, at 50.0 µM, stronger effect = higher value
# Method in brief: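 Relative to vehicle controls, growth inhibition of compound-treated cln2 rad14 yeast was recorded.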
# [5] = NCI Yeast Anticancer Drug Screen. Data for the bub3 strain (AID 167); details: S. cerevisiae bub3 mutant strain, at 50.0 µM, stronger effect = higher value
# Method in brief: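 Readout: yeast growth inhibition, expressed relative to vehicle-only wells. The test organism is a mutant strain from a panel with lesions in DNA repair or checkpoint genes.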
# [6] = NCI Yeast Anticancer Drug Screen. Data for the mlh1 rad18 strain (AID 175); details: S. cerevisiae mlh1 rad18 strain growth inhibition; at 50.0 µM; stronger effect = higher value
# Method in brief: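 Test agents were incubated with a yeast strain of defined genotype (DNA damage repair defect). Inhibition of growth was derived by comparison with vehicle-exposed cultures.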
SMILES,growth inhibition [1],growth inhibition [2],growth inhibition [3],growth inhibition [4],growth inhibition [5],growth inhibition [6]
CCN(CC)C(=S)Nc1ccc(-c2cc3ccc(O)cc3oc2=O)cc1,-6.95%,11.6%,-5.45%,32.9%,18.2%,6.15%
Clc1ccc2c(N3CCC(CCC4CCN(c5ncnc6cc(Cl)ccc56)CC4)CC3)ncnc2c1,-17.9%,-21.6%,-7.4%,-39.4%,-14.6%,-14.2%
COc1cc(-c2cc(CCC(=O)Nc3ccccc3[N+](=O)[O-])n(-c3ccc([N+](=O)[O-])cc3[N+](=O)[O-])n2)ccc1O,-5.2%,-5.5%,-42.7%,31.8%,-4.65%,-27.7%
CCCCC(C)C(C)O (stereo not drawn),-28.5%,-62.1%,-24.6%,11.2%,-33.9%,-0.8%
Cc1ccc(S(=O)(=O)c2c(N)c3nc4ccccc4n3c3nc4ccccc4nc23)cc1,21.4%,-10.3%,-5.2%,25.7%,-0.45%,13.1%
BrC1CCC(Br)C(Br)CCC1Br (stereo not drawn),46.5%,54.9%,55.1%,31.8%,60%,70.4% (active)
CCOC(=O)C1C(=O)CC(C)(O)C(C(=O)OCC)C1c1ccc(N(C)C)cc1 (stereo not drawn),-32.7%,-15.7%,-3.6%,-37%,-1.4%,-10.2%
O=C1c2cn[nH]c2N=C(Nc2ccccc2)C1N=Cc1ccc([N+](=O)[O-])cc1 (stereo not drawn),-32.6%,-45.2%,-13.8%,12.5%,-24.3%,-17.9%
CCc1cc2c(cc1C(=O)CCN1CCCC1)C(C)(C)CCC2(C)C,99.5% (active),99.7% (active),98.5% (active),99.5% (active),99.5% (active),99.8% (active)
CC(=O)OC1CCC2(C)OC(=O)CC2C1 (stereo not drawn),2.2%,8.55%,6.9%,-41.9%,9.6%,1.4%
[Cl][Bi]([O]c1ccccn1)[O]c1ccccn1,9.9%,-1.55%,-13.4%,17.4%,28.6%,-25.8%
O=C(Nc1ccc(C(=O)O)cc1)Nc1nccs1,16.9%,6.5%,18%,-16.7%,7.2%,43.7%
Oc1ccccc1/C=N\c1nccs1,10.7%,19.2%,18.6%,12.4%,23.8%,13.2%
CC(C)/C(Cl)=N\OC(=O)Nc1ccc(C#N)cc1,-22.4%,52%,51.2%,11%,60.1%,41%
CC(=O)c1c(-c2ccccc2)noc1C,7.35%,-7.35%,-7.55%,-37.4%,-12.8%,-1.4%
O=C(Oc1ccccc1[N+](=O)[O-])Oc1ccccc1[N+](=O)[O-],-3.45%,16.3%,19.5%,-29.4%,16.2%,-2.7%
CC[N+](C)(CC)CCOc1ccc(Cc2nc3c([nH]2)c(=O)n(C)c(=O)n3C)cc1,8.15%,5.9%,13.8%,-4.4%,-9.6%,19.6%
CCOC(=O)c1sc(SSc2nc(C)c(C(=O)OCC)s2)nc1C,-4.4%,-4.7%,2.7%,12.9%,4.75%,10.1%
c1cncc(CSc2ncnc3nc[nH]c23)c1,11.8%,-24.4%,-20.1%,-21.7%,-48.4%,-10.5%

SMILES,growth inhibition [1],growth inhibition [2],growth inhibition [3],growth inhibition [4],growth inhibition [5],growth inhibition [6]
COc1ccc(NC(C)=O)cc1[N+](=O)[O-],-4.6%,-7.7%,-1.7%,-13.3%,-18.3%,6.15%
O=[N+]([O-])c1ccc2nc(Cl)cnc2c1,25.2%,31.2%,16.5%,-5.2%,3.8%,38.6%
CC(=O)Oc1cccc2ccccc12,-23.4%,-25.5%,1%,-109%,-36.8%,-5.65%
CC(=O)/C(=C\c1ccccc1)C(=O)CCN(C)C,21.9%,36.6%,14.4%,12.2%,7%,-9.9%
CC(C)CCC[C@@H](C)[C@H]1CC[C@@]2(C)C3=C(C(=O)C[C@]12C)[C@@]1(C)CC[C@H](O)C(C)(C)[C@@H]1CC3=O,8.5%,-16.7%,17.1%,-40.6%,6.1%,10.3%
C/C(=C/OS(=O)(=O)C(F)(F)F)c1ccccc1,-22.3%,-0.2%,-3.2%,-8.55%,-1.5%,4.25%
CCC1(C)NC(=O)OC1=O (stereo not drawn),2.25%,-5.7%,-27.6%,7.75%,20.5%,4.65%
CC(C)(C)n1c(=O)[nH]c(=O)n1C(C)(C)C,5.75%,-18.4%,-21.9%,1.9%,-32.8%,-22.2%
N#C/C(=C\c1ccccc1)c1ccc(F)cc1F,33.2%,30.6%,6.15%,6.55%,6.55%,9.7%
O=C(N/N=C\c1ccc(Cl)cc1)c1ccccc1,8%,6.9%,-0.1%,4.45%,7.05%,-4.55%
O=C(O)CCC1CC1C(=O)c1ccccc1 (stereo not drawn),15.2%,5.55%,-3.85%,-37%,-28.6%,17.9%
CCC1(CCBr)C(=O)NC(=Nc2ccccc2)NC1=O (stereo not drawn),5.6%,-5.8%,5.9%,-41.1%,9.9%,-14.3%
CCOC(=O)C(O)C(O)C(O)C(O)C(=O)OCC (stereo not drawn),5.6%,-8.15%,1.9%,-2.35%,-7.7%,-8.75%
CC1=C(Br)C(=O)C(c2c(C)cc(C)cc2C)=C(Br)C1=O,97.5% (active),98% (active),98.2% (active),92.8% (active),97.5% (active),98.5% (active)
Nc1nc2c(c(=O)[nH]1)CN(CCCN1CCOCC1)CN2,-36.2%,-26.1%,-19.1%,68%,-30%,0%
CC(=O)OCC(C)(C)C(OC(C)=O)C(C)C (stereo not drawn),16.1%,0.75%,13.8%,-46.8%,-0.5%,11.2%
O=C(O)CCCc1ccc(Oc2ccccc2)cc1,-6.05%,-15.3%,22%,-8.85%,-5%,-6.6%
N/N=C/c1cccn1-c1ccccc1Cl,33.8%,15.3%,26.9%,0.35%,28.2%,14.8%
Cc1cc(C)c(CC#N)s1,-25.2%,-12.1%,-1.65%,-52.6%,-15.4%,-22.3%
